# Source: article PMC12820563, “FoxP3 forms a head-to-head dimer in vivo and stabilizes its multimerization on adjacent microsatellites”
# Whole data set: some 16,000 sequences, median “rpm ratio (pull-down/input)” near 0.5, cut for the highest 2% near 5.5. What follows is part of a selection rich in the highest values, with near analogues and random picks from the rest.
# Molecular target: T1, MBP-FoxP3dN (Mus musculus, UniProt Q99JB6 188-423)
# T1 sequence: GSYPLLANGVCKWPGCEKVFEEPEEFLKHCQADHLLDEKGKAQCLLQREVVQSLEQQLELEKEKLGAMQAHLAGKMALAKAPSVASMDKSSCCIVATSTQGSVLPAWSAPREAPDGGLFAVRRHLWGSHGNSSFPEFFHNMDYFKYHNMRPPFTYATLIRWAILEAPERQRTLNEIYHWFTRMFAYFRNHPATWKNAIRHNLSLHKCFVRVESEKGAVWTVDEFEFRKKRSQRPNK
# Test: PD-seq (MBP pull-down with sequencing); 20 mM Tris-HCl pH 7.5, 100 mM NaCl, 1.5 mM MgCl2, 0.4 uM protein, 0.1 uM dsDNA library, 30 min, room temperature, amylose pull-down; high values mean tight binding
# Conditions: protein: recombinant; tags: His6-MBP; chain copies: 2; dsDNA, one strand shown
# How it was run: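 Binding is the reads-per-million enrichment of pull-down relative to input, pooled across replicates. For this, 0.4 µM His6-MBP-tagged mouse FoxP3 or FoxP1 fragment lacking the N-terminus, made in E. coli, was incubated with 0.1 µM Klenow-filled double-stranded degenerate DNA library for 30 min at room temperature in Tris pH 7.5 buffer with NaCl and MgCl2. Complexes bound to amylose resin were washed three times before proteinase K released the DNA for PCR barcoding and Illumina sequencing.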
row,Sequence,binding signal
1,GATGATTGTTCTCCCAGCTGATGAATTATTTCTGTCGAGTAAACAAATTTTCCTAATCTTTCTGTTCAAGCGCCATCTAC,0.335 RPM ratio (pull-down/input)
2,GATGATTGTTCTCCCAGCTGATGAATTATGTATATCGAGTAAACAAATTTTCCTAATCTTTCTGTTCAAGCGCCATCTAC,5.96 RPM ratio (pull-down/input)
3,GATGATTGTTCTCCCAGCTGATGAATTTGTGTACTCGAGTAAACAAATTTTCCTAATCTTTCTGTTCAAGCGCCATCTAC,6.72 RPM ratio (pull-down/input)
4,GATGATTGTTCTCCCAGCTGATGAATTCTATTAATCGAGTAAACAAATTTTCCTAATCTTTCTGTTCAAGCGCCATCTAC,0.561 RPM ratio (pull-down/input)
5,GATGATTGTTCTCCCAGCTGATGAATTTATATTGTCGAGTAAACAAATTTTCCTAATCTTTCTGTTCAAGCGCCATCTAC,2.37 RPM ratio (pull-down/input)
6,GATGATTGTTCTCCCAGCTGATGAATTCGTCGTATCGAGTAAACAAATTTTCCTAATCTTTCTGTTCAAGCGCCATCTAC,1.17 RPM ratio (pull-down/input)
7,GATGATTGTTCTCCCAGCTGATGAATTAAGCCTCTCGAGTAAACAAATTTTCCTAATCTTTCTGTTCAAGCGCCATCTAC,5.69 RPM ratio (pull-down/input)
8,GATGATTGTTCTCCCAGCTGATGAATTACGCCTGTCGAGTAAACAAATTTTCCTAATCTTTCTGTTCAAGCGCCATCTAC,5.4 RPM ratio (pull-down/input)
9,GATGATTGTTCTCCCAGCTGATGAATTGCGATGGTCGAGTAAACAAATTTTCCTAATCTTTCTGTTCAAGCGCCATCTAC,1.01 RPM ratio (pull-down/input)
10,GATGATTGTTCTCCCAGCTGATGAATTGTAGCCGTCGAGTAAACAAATTTTCCTAATCTTTCTGTTCAAGCGCCATCTAC,0.622 RPM ratio (pull-down/input)
11,GATGATTGTTCTCCCAGCTGATGAATTTATCGCCTCGAGTAAACAAATTTTCCTAATCTTTCTGTTCAAGCGCCATCTAC,1.07 RPM ratio (pull-down/input)
12,GATGATTGTTCTCCCAGCTGATGAATTGTATGTTTCGAGTAAACAAATTTTCCTAATCTTTCTGTTCAAGCGCCATCTAC,3.89 RPM ratio (pull-down/input)
13,GATGATTGTTCTCCCAGCTGATGAATTCTTGCATTCGAGTAAACAAATTTTCCTAATCTTTCTGTTCAAGCGCCATCTAC,6.02 RPM ratio (pull-down/input)
14,GATGATTGTTCTCCCAGCTGATGAATTCAAGTGTTCGAGTAAACAAATTTTCCTAATCTTTCTGTTCAAGCGCCATCTAC,0.65 RPM ratio (pull-down/input)
15,GATGATTGTTCTCCCAGCTGATGAATTATATGTATCGAGTAAACAAATTTTCCTAATCTTTCTGTTCAAGCGCCATCTAC,2.22 RPM ratio (pull-down/input)
16,GATGATTGTTCTCCCAGCTGATGAATTCCTATCGTCGAGTAAACAAATTTTCCTAATCTTTCTGTTCAAGCGCCATCTAC,0.382 RPM ratio (pull-down/input)

row,Sequence,binding signal
1,GATGATTGTTCTCCCAGCTGATGAATTTTTTGTTTCGAGTAAACAAATTTTCCTAATCTTTCTGTTCAAGCGCCATCTAC,0.423 RPM ratio (pull-down/input)
2,GATGATTGTTCTCCCAGCTGATGAATTACTGATTTCGAGTAAACAAATTTTCCTAATCTTTCTGTTCAAGCGCCATCTAC,0.523 RPM ratio (pull-down/input)
3,GATGATTGTTCTCCCAGCTGATGAATTTGTATTGTCGAGTAAACAAATTTTCCTAATCTTTCTGTTCAAGCGCCATCTAC,6.39 RPM ratio (pull-down/input)
4,GATGATTGTTCTCCCAGCTGATGAATTGAAGTCTTCGAGTAAACAAATTTTCCTAATCTTTCTGTTCAAGCGCCATCTAC,0.312 RPM ratio (pull-down/input)
5,GATGATTGTTCTCCCAGCTGATGAATTCGCCGCATCGAGTAAACAAATTTTCCTAATCTTTCTGTTCAAGCGCCATCTAC,0.966 RPM ratio (pull-down/input)
6,GATGATTGTTCTCCCAGCTGATGAATTTATTCTGTCGAGTAAACAAATTTTCCTAATCTTTCTGTTCAAGCGCCATCTAC,0.533 RPM ratio (pull-down/input)
7,GATGATTGTTCTCCCAGCTGATGAATTCATAGGCTCGAGTAAACAAATTTTCCTAATCTTTCTGTTCAAGCGCCATCTAC,0.321 RPM ratio (pull-down/input)
8,GATGATTGTTCTCCCAGCTGATGAATTTGCCGCCTCGAGTAAACAAATTTTCCTAATCTTTCTGTTCAAGCGCCATCTAC,0.88 RPM ratio (pull-down/input)
9,GATGATTGTTCTCCCAGCTGATGAATTTTTGCTGTCGAGTAAACAAATTTTCCTAATCTTTCTGTTCAAGCGCCATCTAC,0.548 RPM ratio (pull-down/input)
10,GATGATTGTTCTCCCAGCTGATGAATTGTTGTCCTCGAGTAAACAAATTTTCCTAATCTTTCTGTTCAAGCGCCATCTAC,5.63 RPM ratio (pull-down/input)
11,GATGATTGTTCTCCCAGCTGATGAATTCGGATGGTCGAGTAAACAAATTTTCCTAATCTTTCTGTTCAAGCGCCATCTAC,0.433 RPM ratio (pull-down/input)
12,GATGATTGTTCTCCCAGCTGATGAATTTTGTCGATCGAGTAAACAAATTTTCCTAATCTTTCTGTTCAAGCGCCATCTAC,1.18 RPM ratio (pull-down/input)
13,GATGATTGTTCTCCCAGCTGATGAATTTGTGTCGTCGAGTAAACAAATTTTCCTAATCTTTCTGTTCAAGCGCCATCTAC,5 RPM ratio (pull-down/input)
14,GATGATTGTTCTCCCAGCTGATGAATTCCTTAGCTCGAGTAAACAAATTTTCCTAATCTTTCTGTTCAAGCGCCATCTAC,0.222 RPM ratio (pull-down/input)
15,GATGATTGTTCTCCCAGCTGATGAATTTTGTGTTTCGAGTAAACAAATTTTCCTAATCTTTCTGTTCAAGCGCCATCTAC,5.3 RPM ratio (pull-down/input)
16,GATGATTGTTCTCCCAGCTGATGAATTGTTTTATTCGAGTAAACAAATTTTCCTAATCTTTCTGTTCAAGCGCCATCTAC,1.66 RPM ratio (pull-down/input)
